# Source: PubChem BioAssay (NCI)
# This is part of a sample that, as a whole, favours compounds with a hit. Of some 83,000 tested, about 20% had one in any assay.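 Negative percent growth values reflect cell death: -40 means 40% of the cells present at the start died, and -100 means all died.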 A number with no mark means an inactive call. Active and inactive are the calls of the source. How the source made its calls: active means growth percent below 10; inactive means the rest.
# Key:
# Assay in all cases: NCI-60 one-dose screen, 48 h (100 = growth as untreated, 0 = no growth, -100 = all killed)
# Conditions in all cases: 10 µM unless noted
# T-47D breast = tested on: T-47D breast
# MDA-MB-435 melanoma = tested on: MDA-MB-435 melanoma
# SW-620 colon = tested on: SW-620 colon
# MCF7 breast = tested on: MCF7 breast
# HCC-2998 colon = tested on: HCC-2998 colon
# KM12 colon = tested on: KM12 colon
# MDA-MB-468 breast = tested on: MDA-MB-468 breast
# HCT-116 colon = tested on: HCT-116 colon
Compound,growth (T-47D breast),growth (MDA-MB-435 melanoma),growth (SW-620 colon),growth (MCF7 breast),growth (HCC-2998 colon),growth (KM12 colon),growth (MDA-MB-468 breast),growth (HCT-116 colon)
Cn1cc(-c2cc3nc(-c4c[nH]c5ccc(Br)cc45)cc(N)n3n2)c2ccccc21,-60.8% (active),-88.6% (active),-63.5% (active),-87.2% (active),-82.4% (active),-83% (active),-70.3% (active),
COc1cc(-c2nc3ccc(C)cc3[nH]2)ccc1OCc1nnc(-c2ccc(Br)cc2)o1,-14.6% (active),46.1%,35.5%,12.8%,58.7%,37.7%,-34.3% (active),11.5%
Cc1ccc2c(c1)nc(-c1ccccc1)n2CC(=O)N=Nc1c(O)[nH]c2ccc(Br)cc12,-46% (active),-33.4% (active),2.54% (active),,-72% (active),-46% (active),-78.4% (active),-91.7% (active)
COc1ccc(NC(=O)c2sc3nc(C(C)C)ccc3c2N)cc1,42%,87.5%,,79.5%,100%,78.2%,55.8%,94.7%
NS(=O)(=O)c1ccc(-n2cc(-c3cccc(NC(=O)c4cc(Cl)cc(Cl)c4)c3)nn2)cc1,48%,50.4%,54.7%,37.1%,51%,2.24% (active),72.8%,
COc1cc(CNC(=O)/C=C/c2ccc3c(c2)OCO3)ccc1OCc1cn(-c2cccc(C(F)(F)F)c2)nn1,17.1%,39.9%,,,8.65% (active),48.8%,-21.4% (active),-25.3% (active)
C#CCOc1cc(N(CC)CC)ccc1C(C(=O)NC(C)(C)C)N(C(=O)C1CCc2cc(F)ccc2O1)c1ccccc1Br (stereo not given),55.6%,50.6%,59.2%,28.7%,93.5%,40.4%,38.2%,27.5%
Cc1c(C(=O)NNC(=O)c2ccc(Cl)cc2)nnn1-c1ccc(Br)cc1,93%,100%,,84.3%,105%,104%,95.6%,89.5%
O=C(NNc1nc2cc(C(F)(F)F)ccc2n2cccc12)c1cnccn1,-74% (active),-56.1% (active),-26.4% (active),-62.4% (active),-72.2% (active),-55% (active),-47.7% (active),
O=C(COc1ccc2c(c1)CCCC(=O)N2)NCc1ccccc1,95.7%,3.41% (active),60.9%,59.3%,95.9%,58.9%,28.8%,93.5%
N#Cc1c(-c2cccc(Cl)c2Cl)cc(-c2c[nH]c3ccccc23)[nH]c1=O,63.4%,57.7%,,35.8%,88.1%,64.3%,46.5%,
CC1=C(C(=O)OC(C)C)C(c2cccc(O)c2)NC(=S)N1 (stereo not given),93.7%,104%,,90.6%,105%,106%,92%,102%
